Screens from PubChem BioAssay.
The list is not random: actives were taken first. Their share in the collection is about 12%.
G9a inh = G9a (human) methyltransferase inhibition; G9a H3K9 monomethylation, AlphaScreen, 2 h; Potency, µM (titrated, usually from 102 µM), hits mostly inhibitors; hit rate 8.8% among 350,000; also: nearly all actives have a fitted effect of over 75% in size
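Chemiluminescent proximity detection of H3K9 monomethylation, read after 10 min bead incubation in the dark. Reaction: 20 nM G9a, 500 nM biotin-H3K9 peptide, 20 uM SAM cofactor, 2 h, room temperature, following 15 min enzyme-compound preincubation.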
Sfp PPTase inh = blocks B. subtilis Sfp PPTase activity; Q9F4F7; Biochemical Sfp PPTase activity, qHTS; hit rate 3.5% among 310,000; AID 1490; Potency, µM, hits mostly inhibitors;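 also: the enzyme is Sfp with the accession as filed and its product quenches rhodamine fluorescence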
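With Hepes-Na pH 7.6 buffer containing 10 mM MgCl2, Sfp (15 nM) modified BHQ-2-YbbR (12.5 uM) using rhodamine-CoA (5 uM). Two reads 30 minutes apart at 525/598 nm yielded each well's rate.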
L3MBTL1 inh = L3MBTL1 (human) inhibition. Q9Y468. AlphaScreen L3MBTL1–H3K9me1 peptide binding. Potency, µM (titrated, usually from 57.1 µM), usual class: inhibitors. hit rate 0.66% among 230,000; also: nearly all actives have a fitted effect of over 60% in size
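Displacement of a biotinylated histone H3(1-15) peptide monomethylated at Lys9 (75 nM) from L3MBTL1 (50 nM) was measured by AlphaScreen after a 30 min room-temperature compound incubation; cefsulodin titration served as intraplate control.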
JMJD2A Tudor inh = JMJD2A Tudor domain (human) inhibition. hit rate 4.4% among 390,000. AlphaScreen JMJD2A-Tudor / H3K4me3 peptide binding. Potency, µM (highest dose often 114 µM), hits mostly inhibitors; also: nearly all actives have a fitted effect of over 50% in size
HP1b chromo inh = inhibitors of HP1-beta chromodomain binding to methylated histone tails; P83916; AlphaScreen HP1-beta / biotin-H3K9me3 peptide binding; Potency, µM (titrated, usually from 114 µM), actives largely listed as inhibitors; hit rate 0.56% among 390,000; AID 540317; also: nearly all actives have a fitted effect of over 70% in size
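HP1-beta protein (50 nM final) preincubated 30 min at room temperature with biotinylated H3(1-18)K9me3 peptide (50 nM) in PBS pH 7.4, 0.01% Tween-20, then compound added for 30 min. AlphaScreen streptavidin donor/nickel chelate acceptor beads (10 ug/mL final), 30 min dark, luminescence read.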
BAZ2B block = inhibitors of human BAZ2B bromodomain | AlphaScreen BAZ2B-H3K14Ac peptide displacement | Potency, µM (top dose mostly 114 µM), hits mostly inhibitors | Q9UIF8 | hit rate 4.4% among 360,000; also: nearly all actives have a fitted effect of over 60% in size
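AlphaScreen displacement: compounds (up to 110uM) incubated 30 min at room temperature with a preformed 50 nM BAZ2B/50 nM biotinylated H3K14Ac peptide complex in PBS pH 7.4 with Tween-20. Donor and acceptor beads at 10 ug/mL final added, 20 min light-protected before reading.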
Each line names hits and unclear results; the compound was inactive in the other large screens. Calls follow the shape of the dose curve; as a rule, active = well fitted curve in the direction sought with a large enough effect; inconclusive = small, poorly fitted or top-dose-only effect, or another doubt; inactive = no such curve, though single readings can be large; an effect the other way counts as inactive or inconclusive.

CCCNC(=O)C1CCN(S(=O)(=O)c2cccs2)CC1	none
Cc1cc(C(=O)N2CCN(c3cccc(C)c3C)CC2)c2c(C)nn(-c3ccccc3)c2n1	none (no result: Sfp PPTase inh, L3MBTL1 inh)
CCOc1ccc(CCNC(=O)Cn2ncc3c(=O)oc4ccc(C)cc4c32)cc1	none (no result: Sfp PPTase inh, L3MBTL1 inh)
COc1ccc(NC(=O)c2nc(-c3ccc(C)cc3)n3c2CCCCC3)cc1	G9a inh inconclusive (no result: Sfp PPTase inh, L3MBTL1 inh)
O=C(NCC(c1ccco1)N1CCc2ccccc21)c1cccc([N+](=O)[O-])c1 (centres undefined)	JMJD2A Tudor inh 56.2µM, BAZ2B block 50.1µM (no result: Sfp PPTase inh)
C=CCOc1ccc(CN(C)CC(=O)Nc2ccccc2[N+](=O)[O-])cc1	G9a inh 14µM, Sfp PPTase inh inconclusive, L3MBTL1 inh inconclusive, JMJD2A Tudor inh 13µM, HP1b chromo inh inconclusive (no result: BAZ2B block)
COc1ccc(CCc2c[nH]c(=O)c3cncnc23)cc1OC	none (no result: G9a inh, Sfp PPTase inh, L3MBTL1 inh, BAZ2B block)
COc1ccc(C(=O)NC(=S)N2CCCC2)cc1	none (no result: G9a inh, L3MBTL1 inh)
Cc1ccc(CNC(=O)C2CCC(=O)N(CC3CCCCC3)C2)o1 (centres undefined)	G9a inh 45µM (no result: L3MBTL1 inh)
CCCSCCCNC(=O)c1ccc2c(c1)sc1nc(-c3ccc(OCC)cc3)cn12	none (no result: Sfp PPTase inh, L3MBTL1 inh)
COc1cc(NC(=S)Nc2cccc(C)n2)cc(OC)c1OC	none
CCc1ccccc1NC(=O)c1cnc2sc(N3CCCC3)nn2c1=O	none (no result: Sfp PPTase inh, L3MBTL1 inh)
Cn1cccc1C1C(C#N)=C(N)OC2=C1C(=O)CCC2 (centres undefined)	Sfp PPTase inh 40µM, BAZ2B block inconclusive
COc1ccc2nc3c(cc2c1)Cn1c-3nc2ccccc2c1=O	none (no result: G9a inh, L3MBTL1 inh, BAZ2B block)
COCCNC(=O)c1ccc2c(c1)NC(=O)CS2	none
Cc1ccc(/C=C/C(=O)OCC(=O)NCCN2C(=O)CSC2=O)o1	G9a inh 50µM, Sfp PPTase inh 32µM
CCS(=O)(=O)c1nn2c(N)c(/C=C3/C=CC(=O)C(OC)=C3)c(=O)nc2s1	G9a inh inconclusive
CNC[C@H](Cc1ccccc1)NC[C@@H](Cc1cccc2ccccc12)NCCc1ccc(C)cc1	G9a inh inconclusive, Sfp PPTase inh 50µM, JMJD2A Tudor inh inconclusive, BAZ2B block inconclusive
C/C=C\C(=O)Nc1cccc(C2=NOC3(C2)C[C@@H](C(N)=O)N(C(=O)CC(c2ccccc2)c2ccccc2)C3)c1 (some centres undefined)	JMJD2A Tudor inh inconclusive, BAZ2B block inconclusive (no result: L3MBTL1 inh)
COC(=O)Nc1ccc(S(=O)(=O)N2CCC(C(=O)N3CCC(C)CC3)CC2)cc1	JMJD2A Tudor inh 11µM
COc1ccc(NS(=O)(=O)c2ccc(N3CCOCC3)c(NC(=O)C(C)C)c2)cc1	none (no result: BAZ2B block)
CCCCn1c(N)c(N(CCOC)C(=O)CSCc2ccc(Cl)c(Cl)c2)c(=O)[nH]c1=O	G9a inh 56µM (no result: Sfp PPTase inh)
CCCCCC(=O)NC(=S)NC1C2CC3CC(C2)CC1C3 (centres undefined)	G9a inh 45µM
O=C(NNc1ccc([N+](=O)[O-])cc1)c1ccco1	G9a inh 45µM, Sfp PPTase inh inconclusive (no result: L3MBTL1 inh)
Cc1cc(C)cc(-n2ccnc2SCC(=O)Nc2ccccc2F)c1	G9a inh 14.1µM, JMJD2A Tudor inh inconclusive, HP1b chromo inh inconclusive, BAZ2B block 28.2µM (no result: Sfp PPTase inh, L3MBTL1 inh)
CC(C)[C@@H](CC(=O)N[C@@H]1CCNC[C@H]1C(=O)N[C@H](CC(=O)N[C@@H](CCC(=O)O)CC(=O)O)Cc1c[nH]c2ccccc12)NC(=O)C[C@H](Cc1ccccc1)NC(=O)[C@@H]1CCCC[C@H]1N	none (no result: G9a inh, L3MBTL1 inh, JMJD2A Tudor inh, HP1b chromo inh, BAZ2B block)
COc1ccc(CNC(=O)Cc2c(C)c3ccc(O)cc3oc2=O)cc1	none (no result: Sfp PPTase inh, L3MBTL1 inh)
